The source of these data is paper PMC5540273 (PLoS ONE, 2017).

Some test systems named below: ERN1; FER; FES; FGFR1; FGFR2; FGFR3; FGFR4; FGR; FLT1; FLT3-autoinhibited; FLT3; FLT4; FRK.
What all share (conditions): concentration: 1 μM,replicates: in singlicate; n = 1
The next experiment concerns T1, ERK1.
T1 construct: gene MAPK3

For another experiment, the system named is T2, ERK2.
T2 construct: gene MAPK1

In the next experiment the test system is T3, ERK3.
T3 construct: gene MAPK6

The next experiment has as its system T4, ERK4.
T4 construct: gene MAPK4

In a further experiment the test system is T5, ERK5.
T5 construct: gene MAPK7

The test system of a further experiment is T6, ERK8.
T6 construct: gene MAPK15

The next experiment deals with T7, FAK.
T7 construct: gene PTK2
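Further: KINOMEscan kinase panel screen.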

Consider `Nc1nccc(-c2ccc3c(N)n[nH]c3c2)n1` [GSK1034945], for which the “%Inh” value in the experiment with ERK1 came to 0%; in the experiment on ERK2, 0%; in the experiment on ERK3, 0%; with ERK4, 8%; in the experiment with ERK5 it was 0%; with ERK8 it was 49%. Further, the “%Inh” value in the experiment on ERN1, with FAK, in the experiment on FER, in the experiment with FES, with FGFR1 and with FGFR2 was 0% each time. The “%Inh” value is listed as 0% in the experiment on FGFR3; 12% in the experiment with FGFR4; 15% in the experiment on FGR; 6% in the experiment with FLT1; 2% with FLT3-autoinhibited; 0% in the experiment on FLT3. Moreover, the “%Inh” value is given as 11% in the experiment with FLT4 and 0% in the experiment with FRK.
For `Cn1ccc2ncnc(Oc3ccc(NC(=O)Nc4ccnc(C(F)(F)F)c4)c(Cl)c3)c21`, the “%Inh” value in the experiment with ERK1, with ERK2, in the experiment with ERK3, with ERK4, in the experiment with ERK5 and with ERK8 was 0% each time. Also, the “%Inh” value with ERN1 turned out to be 11%; in the experiment with FAK it was 0%; with FER it was 0%; in the experiment on FES, 10%; in the experiment with FGFR2, 5%; in the experiment with FGFR3, 0%. Besides, the “%Inh” value with FGFR4 was determined as 0%; with FGR, 2%; with FLT1 it was 94.5%; in the experiment on FLT3-autoinhibited, 0%; in the experiment on FLT3, 64%; with FLT4, 97.4%. Moreover, the “%Inh” value in the experiment with FRK was 2%.
As for `Cn1cc(-c2cccc3c(N)c(C(N)=O)nnc23)cn1`, the “%Inh” value in the experiment with ERK1 was 5%; in the experiment on ERK2, 27%; with ERK3, 0%; with ERK4 it was 0%; with ERK5, 0%; in the experiment with ERK8 it was 0%. Besides, the “%Inh” value with ERN1 is recorded as 33%; in the experiment with FAK it was 21%; in the experiment on FER, 8%; with FES, 8%; in the experiment on FGFR1, 25%; in the experiment with FGFR2, 2%. Besides, the “%Inh” value turned out to be 12% with FGFR3; 9% with FGFR4; 9% with FGR; 0% in the experiment with FLT1; 30% in the experiment on FLT3-autoinhibited; 27% in the experiment with FLT3. Also, the “%Inh” value with FLT4 is 15%; with FRK, 2%.
In the case of `CN(c1ccc2c(c1)nc(NCc1ccc(F)cc1)n2C)c1ccnc(Nc2ccc(CS(C)(=O)=O)cc2)n1.Cl` [GW813244], the “%Inh” value in the experiment on ERK1 was found to be 3%; in the experiment with ERK2 it was 0%; in the experiment with ERK3, 0%; in the experiment with ERK4 it was 0%; in the experiment with ERK5, 0%; in the experiment on ERK8 it was 29%. In addition, the “%Inh” value with ERN1 worked out at 28%; in the experiment on FAK it was 22%; with FER, 20%; in the experiment with FES, 0%; with FGFR1, 75%; with FGFR2, 59%. For the same compound, the “%Inh” value is on record as 21% in the experiment with FGFR3; 22% with FGFR4; 28% with FGR; 98.9% with FLT1; 1% with FLT3-autoinhibited; 98.3% with FLT3. For the same compound, the “%Inh” value was 99.9% in the experiment with FLT4 and 77% in the experiment on FRK.
Take `CCCC(=O)Nc1n[nH]c2ncccc12` [SB-601436]: the “%Inh” value in the experiment on ERK1, with ERK2, in the experiment with ERK3, with ERK4, in the experiment with ERK5 and in the experiment with ERK8 was 0% each time. The “%Inh” value with ERN1 was 0%; in the experiment on FAK, 0%; in the experiment with FER, 0%; in the experiment on FES, 12%; in the experiment with FGFR1, 0%; in the experiment with FGFR2, 0%. Further, the “%Inh” value is 0% in the experiment with FGFR3; 0% in the experiment with FGFR4; 30% in the experiment with FGR; 0% with FLT1; 0% with FLT3-autoinhibited; 13% in the experiment on FLT3. Moreover, the “%Inh” value in the experiment on FLT4 and in the experiment with FRK was 0% throughout.
Consider `CN(c1cccc(CNc2nc(Nc3ccc4c(c3)CC(=O)N4)ncc2C(F)(F)F)c1)S(C)(=O)=O`, for which the “%Inh” value worked out at 3% in the experiment on ERK1; 41% with ERK2; 0% in the experiment on ERK3; 0% in the experiment on ERK4; 18% with ERK5; 79% in the experiment with ERK8. In addition, the “%Inh” value with ERN1 came to 11%; with FER, 65%; with FES it was 62%; in the experiment with FGFR1, 26%; in the experiment on FGFR2, 31%; in the experiment on FGFR3, 11%. Also, the “%Inh” value with FGFR4 is 0%; in the experiment with FGR, 25%; in the experiment on FLT1, 35%; in the experiment on FLT3-autoinhibited, 39%; in the experiment on FLT3, 98.7%; in the experiment on FLT4, 38%. Moreover, in the experiment with FRK, the “%Inh” value worked out at 0%.
With `Cc1cccc2c(-c3ccncc3)c(-c3ccc(F)cc3)nn12.Cl` [GW461487], the “%Inh” value was found to be 0% in the experiment with ERK1; 0% in the experiment with ERK2; 5% in the experiment with ERK3; 15% with ERK4; 0% in the experiment on ERK5; 0% in the experiment with ERK8. Further, the “%Inh” value in the experiment on ERN1 is reported as 7%; in the experiment on FAK it was 0%; in the experiment on FER, 4%; in the experiment with FES, 0%; with FGFR1 it was 0%; with FGFR2 it was 33%. In addition, the “%Inh” value with FGFR3 is on record as 4%; in the experiment with FGFR4, 9%; in the experiment with FGR it was 2%; in the experiment with FLT1, 8%; in the experiment on FLT3-autoinhibited, 0%; in the experiment with FLT3 it was 0%. For the same compound, the “%Inh” value in the experiment on FLT4 and with FRK was 0% in each case.
As for `CSc1nccc(-c2c(-c3ccc(F)cc3)ncn2CCCN2CCOCC2)n1.Cl` [SB-217146], the “%Inh” value with ERK1, with ERK2, in the experiment with ERK3, in the experiment with ERK4, in the experiment on ERK5 and in the experiment on ERK8 was 0% throughout. Moreover, the “%Inh” value with ERN1 is given as 33%; in the experiment with FAK, 0%; with FER, 0%; in the experiment with FES, 3%; in the experiment with FGFR1, 0%; with FGFR2 it was 0%. Moreover, the “%Inh” value with FGFR3, in the experiment on FGFR4, in the experiment on FGR, with FLT1, with FLT3-autoinhibited and with FLT3 was 0% each time. Further, the “%Inh” value in the experiment on FLT4 and with FRK was 0% each time.
Regarding `C[C@@H]1CNc2c(sc3ccc4nc(-c5ccc(O)cc5)ccc4c23)C(=O)N1`, the “%Inh” value in the experiment on ERK1 amounted to 0%; in the experiment with ERK2 it was 16%; in the experiment on ERK3, 0%; in the experiment on ERK4 it was 13%; in the experiment on ERK5 it was 8%; with ERK8, 3%. Besides, the “%Inh” value in the experiment on ERN1 is listed as 10%; in the experiment with FAK, 6%; with FER it was 0%; in the experiment with FES, 4%; in the experiment on FGFR1, 14%; in the experiment with FGFR2, 16%. The “%Inh” value is 12% in the experiment on FGFR3; 31% in the experiment with FGFR4; 0% in the experiment on FGR; 6% in the experiment on FLT1; 6% in the experiment on FLT3-autoinhibited; 16% in the experiment on FLT3. Also, the “%Inh” value in the experiment with FLT4 and in the experiment on FRK was 0% each time.
In the case of `COc1cc2ncn(-c3cc(OCC4CCCCC4)c(C(N)=O)s3)c2cc1OC` [GSK204559], the “%Inh” value in the experiment on ERK1 is on record as 6%; in the experiment with ERK2, 2%; in the experiment with ERK3, 18%; with ERK4, 4%; with ERK5, 0%; in the experiment with ERK8, 2%. Besides, the “%Inh” value was found to be 8% with ERN1; 0% with FAK; 23% in the experiment with FER; 8% with FES; 26% in the experiment with FGFR1; 3% in the experiment with FGFR2. Besides, the “%Inh” value in the experiment on FGFR3 is on record as 12%; in the experiment with FGFR4, 9%; with FGR, 29%; in the experiment with FLT1 it was 44%; in the experiment with FLT3-autoinhibited it was 0%; in the experiment on FLT3 it was 0%. Further, the “%Inh” value in the experiment with FLT4 amounted to 66%; in the experiment with FRK, 4%.
In the case of `CS(=O)(=O)c1cccc(CNc2nc(Nc3ccc4c(c3)[C@@H]3C[C@@H]4CNC3=O)ncc2C(F)(F)F)c1`, the “%Inh” value came to 24% in the experiment with ERK1; 44% in the experiment with ERK2; 0% with ERK3; 0% in the experiment on ERK4; 7% with ERK5; 99.6% in the experiment on ERK8. The “%Inh” value with ERN1 is recorded as 17%; in the experiment with FAK, 100%; in the experiment with FER it was 93.4%; with FES it was 85%; in the experiment on FGFR1, 86%; with FGFR2, 85%. Also, the “%Inh” value came out at 73% with FGFR3; 92.1% in the experiment on FGFR4; 31% in the experiment with FGR; 94.4% with FLT1; 75% in the experiment with FLT3-autoinhibited; 99.6% in the experiment with FLT3. Further, the results for the “%Inh” value in the experiment on FLT4 and in the experiment on FRK were 99.4% and 0%, respectively.
